Molecules are shown by their SMILES. Where “and” joins values, the source holds several entries; their conditions need not be identical. Equal entries are not always repeated. About 5,100 (32%) of roughly 16,000 compounds were called active. Another 25% or so got no clear call; they are omitted. Calls follow the shape of the dose curve; as a rule, active = well fitted curve in the direction sought with a large enough effect; inconclusive = small, poorly fitted or top-dose-only effect, or effect the other way; inactive = no such curve, though single readings can be large or run the other way. Some of the results follow.
% is scaled to controls: 0 for no effect and ±100 for the full control effect.

Chain of Cytochrome P450 3A4 (Homo sapiens) (P08684 whole entry, looked up): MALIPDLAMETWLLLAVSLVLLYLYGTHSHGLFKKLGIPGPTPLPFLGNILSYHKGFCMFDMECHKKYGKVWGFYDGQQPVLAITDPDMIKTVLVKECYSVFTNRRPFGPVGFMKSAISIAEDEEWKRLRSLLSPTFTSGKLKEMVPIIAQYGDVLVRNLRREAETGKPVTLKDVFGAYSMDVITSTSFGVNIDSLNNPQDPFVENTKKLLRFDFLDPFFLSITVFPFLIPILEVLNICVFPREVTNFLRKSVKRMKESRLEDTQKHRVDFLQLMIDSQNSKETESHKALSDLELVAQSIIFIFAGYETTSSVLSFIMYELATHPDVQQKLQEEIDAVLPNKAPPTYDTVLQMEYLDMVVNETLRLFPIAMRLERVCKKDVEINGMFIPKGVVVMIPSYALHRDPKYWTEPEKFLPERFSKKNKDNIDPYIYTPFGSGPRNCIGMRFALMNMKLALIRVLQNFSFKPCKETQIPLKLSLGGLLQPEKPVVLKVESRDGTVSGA

This experiment addresses Cytochrome P450 3A4 (Homo sapiens) (UniProt P08684). As to the kind of experiment: Cytochrome panel assay with activity outcomes. As to conditions: recombinant CYP, pro-luciferin dealkylation, luminescence, p450-cyp3a4; series mostly up to 57.1 µM.
Take `CC1=C(C)/C(=N\OC(=O)/C=C/c2ccccc2)C=CC1=O`: the AC50 result is “inactive”. Still for that read-out and setting: as for `COc1ccc([N+](=O)[O-])cc1NC(=S)NC(NC(=O)Cc1ccc(OC)c(OC)c1)C(Cl)(Cl)Cl` (stereo not given), the figure is 1.58 µM (active). Take `Cc1ccc(C(=O)NNC(=O)C2CCCN(c3ncccn3)C2)cc1` (stereo not given): the AC50 result is “inactive”. The same measure, in the same setting: as for `Cc1ccc(C(C(=O)NCc2ccco2)N(C(=O)CNC(=O)c2cccs2)c2ccc(C)cc2)cc1` (stereo not given), the figure is 1.12 µM (active). Still for that read-out and setting: the same measure for `COC(=O)c1sccc1NC(=O)c1cc(-c2ccc(C)cc2)nc2ccccc12`: “inactive”; for `CCNC(=S)NNC(=O)c1cc(C)on1`: “inactive”. As to `COC(=O)C(NS(=O)(=O)c1ccc(NC(C)=O)cc1)C(C)C` (stereo not given), the AC50 result is “inactive”. Consider `COc1ccc(-c2nc3cnc(Nc4ccccc4)nc3n(Cc3cccs3)c2=O)cc1`, for which the AC50 entry was “inactive”. Take `CC(C)NC[C@@H](O)COc1ccc(COCCOC(C)C)cc1`: the AC50 result was “inactive”.

Take `Cc1cc(OCCNCCO)cc(C)c1Cl`: the AC50 entry was “inactive”. Still for that read-out and setting: the same measure for `CCOc1ncnc2c1oc1nc(CC(C)C)c3c(c12)CC(C)(C)OC3`: “inactive”; for `O=C(O)C1=CCNCC1`: “inactive”. On the same count and under the same terms, as for `Cc1cccc(Oc2coc3cc(OC(=O)c4cccs4)ccc3c2=O)c1`, the figure is 11.2 µM (active). For `CC(C)(C)C(=O)[C@H]1[C@H](c2ccccc2)[C@@]2(N=C(c3ccccc3)OC2=O)C2c3ccccc3C=NN21` (stereo not given in full), the activity, negative = inhibition is -20.3% [at 2.29 µM] (inactive).

On to `CCCCC(=O)NC(Nc1cc(C)ccn1)(C(=O)OCC)C(F)(F)F` (stereo not given), for which the AC50 is 7.08 µM (active). For the compound `CCCCn1cnc2c(c(CC#N)nn2-c2ccccc2)c1=N`, the activity, negative = inhibition was -13.4% [at 11.4 µM] (inactive). Turning to `N#C/C(=C\Nc1ccccn1)C(=O)C1CC1`, the activity, negative = inhibition is -9.43% [at 11.4 µM] (inactive).

Turning to `CC(N)=NCCCC[C@H](N)C(=O)O`, the AC50 result was “inactive”.

`COc1cc(/C=N/NC(=O)c2cccnc2)ccc1OC(=O)c1ccc2c(c1)OCO2`: the AC50 was 1.26 µM (active). Same read-out and setting: the same measure for `O/N=C/c1cc(Cl)ccc1OCc1cccc2ccccc12`: 7.94 µM (active); for `COc1ccc(CNc2nc(-c3c(C)noc3C)nc3ccccc23)c(OC)c1`: 2.51 µM (active); for `CCOc1ccc(C(Nc2ccc(C)cc2)P2(=O)OCC(C)(C)CO2)cc1` (stereo not given): 3.98 µM (active). Turning to `Cc1cc(C)n(-c2ccc(F)cc2)c(=O)c1C(=O)O`, the AC50 result is “inactive”.

As for `CC(=O)COc1ccc2c(C)c(C)c(=O)oc2c1`, the activity, negative = inhibition is -1.64% [at 2.29 µM] (inactive).

Consider `NCCSCCC(=O)O`, for which the activity, negative = inhibition was -1.66% [at 11.4 µM] (inactive).

As for `Cc1cc(C)nc(SCCc2cccc[n+]2C)n1`, the activity, negative = inhibition was -11% [at 11.4 µM] (inactive). The same measure, in the same setting: the same measure for `CCN(CC)CCNC(=O)C(C)c1nn(C)c(=O)c2ccccc12` (stereo not given): -0.681% [at 2.29 µM] (inactive). The same measure, in the same setting: the same measure for `Cc1nn(C)c(C(=O)NNC(=S)Nc2ccc(Cl)cc2)c1[N+](=O)[O-]`: -8.67% [at 2.29 µM] (inactive). For the compound `Cc1ccc(COc2ccc(Br)cc2/C=N/O)cc1`, the AC50 was 7.94 µM (active). As for `CCOc1ccccc1NC(=O)CSc1nnc(-c2cnccn2)n1C`, the AC50 is 8.91 µM (active).

Take `Cc1ccc(OCC(=O)N2CCN(c3ccc([N+](=O)[O-])c(N4CCOCC4)c3)CC2)cc1`: the AC50 was 7.08 µM (active). Regarding `Nc1nc2c(c(=O)[nH]1)CN(c1ccc(S(N)(=O)=O)cc1)CN2`, the activity, negative = inhibition was -4.97% [at 11.4 µM] (inactive). Take `COc1cc(/C=C(/NC(=O)c2ccccc2)C(=O)Nc2ccccc2)c([N+](=O)[O-])cc1OC`: the AC50 was 0.794 µM (active).

As for `Cc1ccc(OCC(O)CNC(=O)c2ccccc2C(=O)O)cc1` (stereo not given), the AC50 is 28.2 µM (active). `CNC(=O)CCc1nc(-c2ccc(C(C)(C)C)cc2)no1`: the AC50 entry is “inactive”. The same measure, in the same setting: the same measure for `Cc1cccc(NC(=S)N/N=C/c2ccc([N+](=O)[O-])s2)c1`: 22.4 µM (active); for `C(=N\N1CCN(C2c3ccccc3-c3ccccc32)CC1)/c1cccnc1`: 12.6 µM (active). As for `Nc1ncnc2c1nc(-c1ccccc1)n2[C@H]1O[C@@H](CO)[C@@H](O)[C@H]1O`, the activity, negative = inhibition is -3.38% [at 11.4 µM] (inactive).

With `CC(=O)Nc1ccc(NC2=Nc3ccccc3N3C2=Nc2c(c(C)nn2-c2ccccc2)C3c2ccccc2)cc1` (stereo not given), the AC50 result is “inactive”. Consider `CCc1cc2c(nc1CC)CCN(CC/C(C)=N/O[C@@H]1O[C@H](COC(C)=O)[C@H](OC(C)=O)[C@H](OC(C)=O)[C@H]1OC(C)=O)C2`, for which the activity, negative = inhibition is -28.1% [at 11.4 µM] (inactive). Regarding `CCNc1ncc2nc(C)c(=O)n(Cc3cccs3)c2n1`, the AC50 was 15.8 µM (active). The same measure, in the same setting: as for `Cc1ccccc1Oc1ncnc2sccc12`, the entry is “inactive”.

For `COC(=O)c1nn(C23CC4CC(CC(C4)C2)C3)c2c1C(=O)N(c1ccc(F)cc1)C2=O`, the AC50 result was “inactive”. The same measure, in the same setting: as for `C=C(C)C(=O)N1CC2(CC(c3cccc(NC(=O)c4ccccc4)c3)=NO2)C[C@@H]1C(N)=O` (stereo not given in full), the entry is “inactive”; as for `COc1ccc(C(=O)NCC(=O)OCc2cccc(Br)c2)cc1`, 7.94 µM (active). The same measure, in the same setting: the same measure for `COC(=O)c1ccc(C2C(Oc3ccccc3)C(=O)N2CCc2ccc(OC)c(OC)c2)cc1` (stereo not given): 2.82 µM (active).

For the compound `C/C(CCN1CCCCc2nc(C)c(C)cc21)=N\O[C@@H](C)c1cn([C@H](CO)Cc2ccccc2)nn1`, the AC50 is 3.98 µM (active) and 5.01 µM (active). On the same count and under the same terms, as for `CN(CC(=O)O/N=C(\N)c1ccccn1)S(=O)(=O)c1ccccc1`, the entry is “inactive”. For `COc1nc(/C(N)=N/O)nc(N2CCCCC2)n1`, the AC50 result was “inactive”. Take `NCC(=O)Nc1ccccc1`: the activity, negative = inhibition is -12.7% [at 11.4 µM] (inactive). As to `Cc1ccc(/S(C)=N/S(=O)(=O)c2ccc(C)cc2)cc1` (stereo not given), the activity, negative = inhibition was -0.155% [at 2.29 µM] (inactive). Take `CC(C)CO/N=C1/C[C@@H](O)[C@@H](O)[C@@H]2[C@@H]3C(=O)N([C@@H](C)c4ccccc4)C(=O)[C@H]3CC[C@@H]12`: the activity, negative = inhibition was -29.6% [at 11.4 µM] (inactive).

`CC(C)(C)c1ccc(C(=O)c2c[nH]c(C(=O)NCCCn3ccnc3)c2)cc1`: the AC50 is 0.282 µM (active). With `CCCn1nc(Oc2nc(NCC)nc(NCC)n2)ccc1=O`, the AC50 entry is “inactive”. Take `COc1cccc(Cn2c(=O)cnc3cnc(Oc4cccc(Cl)c4)nc32)c1`: the AC50 was 5.01 µM (active).

For the origin of these results see PubChem BioAssay AID1851 (National Center for Advancing Translational Sciences (NCATS), 2009).
